According to publication PMC5540273 (PLoS ONE, 2017):

test system: MAP4K3; conditions: concentration: 1 μM, replicates: in singlicate; n = 1
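Also: KINOMEscan kinase panel screen.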

Compound | %Inh
CC(C)(C)c1ccc2nccc(Nc3cccc(O)c3)c2c1 [GW856795] | 0%
COc1cc2c(cc1OCCN1CCNCC1)ncc1c3ccc(C#N)cc3[nH]c21 | 8%
COc1cc(Nc2nccc(-c3c(-c4cccc(NC(=O)c5c(F)cccc5F)c4)nn4ccccc34)n2)cc(OC)c1OC [GSK323521] | 71%
Cc1ccc(S(=O)(=O)Nc2ccc(Nc3nccc(Nc4cccc5[nH]ncc45)n3)cc2)cc1 [GSK581271] | 34%
CCc1ccc(-c2ccc3c(c2)-c2c(cnn2C)S(=O)(=O)N3C)cc1 | 3%
O=C(Nc1cccc(-c2nn3ncccc3c2-c2ccnc(Nc3ccccc3)n2)c1)c1c(F)cccc1F [GSK198271] | 33%
Fc1ccc(-c2ncn(C3CCNCC3)c2-c2ccnc(Oc3ccc(-c4ccccc4)cc3)n2)cc1 [SB-245391] | 3%
CN(c1ccc(NC(=O)Nc2cc(C(F)(F)F)ccc2F)cc1)c1ccnc(Nc2ccc(S(N)(=O)=O)cc2)n1 [GW809893] | 96.8%
CC(=O)Nc1nc2cnc(Nc3cc(NC(=O)c4cccc(C5(C#N)CC5)c4Cl)ccc3C)nc2s1 | 0%
Cl.c1ccc(-c2ccc3c(Nc4ccc5[nH]ncc5c4)ccnc3c2)nc1 [GW440137] | 0%
COc1cc(Nc2ncc3c(C)nc(-c4cc5ccccc5[nH]4)n3n2)cc(OC)c1OC [GW869516] | 0%
COC(=O)Nc1nc2ccc(Oc3ccc(NC(=O)Nc4cc(C(F)(F)F)ccc4F)cc3)cc2n1C.Cl [GW692089] | 0%
Nc1n[nH]c2cnc(-c3ccccc3)cc12 [SB-642124] | 3%
COc1cc(Nc2nccc(N3CCC(NC(=O)Nc4cccc(C(C)=O)c4)C3)n2)cc(OC)c1OC (stereo not shown) [GSK1379753] | 0%
O=C(NC1CCN(c2ccnc(Nc3ccc(F)cc3)n2)C1)c1cc2ccccc2s1 (stereo not shown) [GSK1379716] | 0%
c1ccc(-c2cnc3nccnn23)cc1 [AH20685] | 0%
Nc1ncnc2c1nc(-c1ccccc1)n2-c1ccccc1 [SKF-97293] | 3%
CN(C)Cc1ccc(-c2ccc3c(Nc4ccc(Oc5ccccn5)cc4)ccnc3c2)o1 [GW567148] | 0%
COc1cc(Nc2nccc(N3CCC(NC(=O)c4cc5ccccc5s4)C3)n2)cc(OC)c1OC (stereo not shown) [GSK1379760] | 8%

Compound | %Inh
Cl.Cl.NCC(NCc1ccc(-c2ccnc3[nH]ccc23)s1)c1ccccc1 (stereo not shown) [GSK1321565] | 2%
Cl.NC(=O)c1cccc(Nc2nccc(Nc3ccc(Oc4c(Cl)cccc4Cl)c(Cl)c3)n2)c1 [GW659009] | 0%
O=C(Nc1ccccc1F)NC1CCN(c2ccnc(Nc3ccc(F)cc3)n2)CC1 [GSK1379800] | 0%
Cc1ccc(C(=O)N2CC[C@@H](O)C2)cc1-n1c(C)cc(OCc2ccc(F)cc2F)c(Br)c1=O | 0%
CN(C)S(=O)(=O)c1cc(-c2ccc3nccc(-c4cccc(S(N)(=O)=O)c4)c3c2)cnc1N [GSK1669921] | 5%
O=c1[nH]cc(-c2ccc(N3CCOCC3)cc2)c2sc(-c3cn[nH]c3)cc12 [GSK2276055] | 0%
CCCCc1nn2ncccc2c1-c1ccnc(Nc2ccc(N3CCN(C)CC3)cc2)n1 [GW684941] | 12%
O=C(Nc1cccc(-c2nn3ccccc3c2-c2ccnc(Nc3cccc(F)c3)n2)c1)c1c(F)ccc(F)c1Cl [GSK357952] | 1%
c1ccc(-c2n[nH]cc2Nc2ccnc3ccccc23)nc1 [GW694077] | 0%
COc1cc(Nc2nccc(-c3c(-c4cccc(NC(=O)c5c(F)cccc5F)c4)nn4ncccc34)n2)cc(OC)c1OC [GSK327238] | 83%
COc1cccc(C(=O)Nc2cccc(Oc3ccc4nc(NC(=O)C5CC5)cn4n3)c2)c1 | 69%
COCCOCCOc1cc2ncc3c4ccc(C#N)cc4[nH]c3c2cc1OC | 39%
Nc1ncc(-c2ccc3nccc(-c4ccncc4)c3c2)cc1S(=O)(=O)N1CCOCC1 [GSK1627798] | 0%
Cc1cccc(NC(=O)Nc2ccc(Oc3ncnc4ccn(C)c34)cc2)c1 | 0%
CN1CCN(Cc2cccc(-c3ccc4c(Nc5ccc(Oc6ccccc6)cc5)ccnc4c3)c2)CC1 [GW578342] | 0%
COc1cccc(C2=C(Nc3ccc(Cl)c(C(=O)O)c3)C(=O)NC2=O)c1 [SB-390769] | 0%
COc1ccc(Nc2nccc(NCCNC(=O)c3cc4ccccc4s3)n2)cc1 [GSK1379896] | 0%
COc1ccc(CNC(=O)NC2CCN(c3ccnc(Nc4ccc(F)cc4)n3)CC2)cc1 [GSK1379788] | 0%
